# NOMO-1 viab – STK33 inhibitor candidate reducing NOMO-1 cell viability; NOMO-1 AML viability, CellTiter-Glo luminescence, 72 h; inhibition, % (no concentration beside the values); actives 7.5% (n = 37,000); in the data active = inhibition above about 80%; inconclusive = no clear call, values can overlap the other calls
# PD-1 reverse act – activators reversing PD-1 mediated T-cell inhibition. AID 2316. activation, % (concentration not given with the values). 29,000 tested, under 10 active. primary human CD4 T cells, PD-L1 beads, CellTiter-Glo 96 h; call rule not given here;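 note: 0% = median vehicle wells and 100% = positive control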
# STK33 inh – blocks human STK33 kinase activity. Q9BYT3. ADP-Glo luminescence, MBP substrate. inhibition, % at 12.5 µM. actives 0.44% (n = 27,000); in the data active = inhibition above about 20%; inconclusive = no clear call, values can overlap the other calls
# Target sequence (Q9BYT3 whole entry, looked up): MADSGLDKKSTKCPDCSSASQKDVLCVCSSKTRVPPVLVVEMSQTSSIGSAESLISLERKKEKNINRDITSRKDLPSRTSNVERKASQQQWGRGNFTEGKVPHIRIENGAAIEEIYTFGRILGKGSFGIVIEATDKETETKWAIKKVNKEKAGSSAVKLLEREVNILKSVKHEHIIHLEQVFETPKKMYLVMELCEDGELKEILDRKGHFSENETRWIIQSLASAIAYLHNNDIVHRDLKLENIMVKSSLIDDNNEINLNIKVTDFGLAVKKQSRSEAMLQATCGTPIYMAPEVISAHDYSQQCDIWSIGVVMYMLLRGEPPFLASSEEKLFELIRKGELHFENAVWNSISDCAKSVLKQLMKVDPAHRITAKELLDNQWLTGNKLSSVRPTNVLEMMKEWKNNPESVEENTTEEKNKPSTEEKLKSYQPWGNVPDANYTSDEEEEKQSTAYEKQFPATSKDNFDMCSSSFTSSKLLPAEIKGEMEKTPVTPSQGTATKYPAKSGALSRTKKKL
# The depositor's hits bear a star; u = inconclusive; x = no result shown. Shown is part of a subset that was picked to be rich in hits.
SMILES,NOMO-1 viab,PD-1 reverse act,STK33 inh
CCOC(=O)CS(=O)(=O)c1nc(-c2ccc(F)cc2)cc(C(F)(F)F)n1,135*,-16,8
C[C@@H]1CN([C@@H](C)CO)C(=O)c2cc(NC(=O)CCCN(C)C)ccc2O[C@@H]1CN(C)Cc1ccc2c(c1)OCO2,14,1,x
CNCCNS(=O)(=O)c1cccc2cnccc12,14,-1,22*
COC(=O)c1sccc1NC(=O)COc1cccc(C)c1,7,-2,1
C[C@@H]1CN([C@H](C)CO)C(=O)Cc2cc(NC(=O)Cc3cn(C)c4ccccc34)ccc2O[C@@H]1CN(C)Cc1ccc(C(=O)O)cc1,0,0,-5
COC(=O)c1ccc([C@H]2C(C#N)=C(N)C(C#N)(C#N)C3=CCC(C(C)(C)C)C[C@@H]32)cc1 (stereo not given in full),116*,-7,x
C[C@@H]1CN([C@H](C)CO)C(=O)c2cccc(NC(=O)Nc3ccc(F)cc3)c2O[C@@H]1CN(C)CC1CCCCC1,9,-1,x
C[C@H](CO)N1C[C@H](C)[C@H](CN(C)C(=O)Nc2ccc(C(F)(F)F)cc2)Oc2ccc(NC(=O)Nc3ccc(C(F)(F)F)cc3)cc2CC1=O,114*,x,x
C[C@H]1CN([C@@H](C)CO)C(=O)CCCn2nncc2CO[C@@H]1CN(C)S(=O)(=O)c1ccc(Oc2ccccc2)cc1,x,x,-2
C[C@@H]1CN([C@H](C)CO)C(=O)c2cccc(NC(=O)Nc3ccccc3)c2O[C@@H]1CN(C)Cc1ccc(C(=O)Nc2ccccc2N)cc1,128*,-5,x
CNC(=O)NC(=O)CSc1nnc(-c2ccncc2)n1Cc1ccccc1,-6,1,x
C/C=C(/C)C(=O)OC1c2c(ccc3ccc(=O)oc23)OC(C)(C)C1OC(=O)/C(C)=C\C (stereo not given),111*,-7,-2
COc1cccc(C(=O)COc2cccc(NC(=O)c3ccc([N+](=O)[O-])cc3)c2)c1,59,-1,10
Cc1noc(C)c1NC(=O)Nc1ccc2c(c1)C(=O)N([C@H](C)CO)C[C@@H](C)[C@@H](CN(C)Cc1ccc(Oc3ccccc3)cc1)O2,0,-2,x
Cc1ccc(-c2csc3nc4c5ccccc5c(NCCCN5CCOCC5)nn4c(=O)c23)cc1,114*,-15,3
NS(=O)(=O)c1ccc(NC(=S)NCc2ccccn2)cc1,-13,1,-1
O=C(NCc1ccco1)C1CC(c2cccc(Br)c2)=NO1 (stereo not given),32,-1,-1
COc1cc(-c2cc(O)c(OC)c(OC)c2)cc(O)c1OC,6,-1,-1
C[C@H]1CN([C@@H](C)CO)C(=O)c2cccc(NC(=O)C3CCOCC3)c2O[C@H]1CN(C)Cc1ccc(Cl)c(Cl)c1,1,x,x
C[C@H]1CN([C@@H](C)CO)C(=O)c2cccc(NS(=O)(=O)c3cccs3)c2O[C@@H]1CN(C)S(=O)(=O)c1cn(C)cn1,11,4,x
COc1ccc(N(CC(=O)Nc2ccc(I)cc2)S(C)(=O)=O)c(OC)c1,24,5,1
CC(C)NC(=O)N(C)C[C@H]1OCCCC[C@@H](C)Oc2ccc(NC(=O)Nc3ccccc3)cc2C(=O)N([C@H](C)CO)C[C@@H]1C,-8,x,x
CC1(C)C2CCC1(C)C(NC(=O)c1cccc(C(F)(F)F)c1)C2 (stereo not given),46,1,x
Cc1ccc(Cl)cc1NC(=O)CCCN1C(=O)c2ccccc2C1=O,-6,-3,0
Cc1n[nH]c(C)c1N1C(=O)c2cccc3c(N)ccc(c23)C1=O,-13,0,x
SMILES,NOMO-1 viab,PD-1 reverse act,STK33 inh
COc1ccc(NC(=O)Nc2ccc3c(c2)CC(=O)N([C@@H](C)CO)C[C@H](C)[C@H](CN(C)S(=O)(=O)c2ccccc2)O3)cc1,4,0,2
O=C1/C(=C/c2ccc3ccccc3c2)COc2ccccc21,113*,-20,6
C[C@H]1CN([C@@H](C)CO)C(=O)c2cc(NC(=O)Nc3ccc(C(F)(F)F)cc3)ccc2O[C@@H]1CN(C)Cc1ccncc1,36,-2,5
CC(C)c1ccc(NCC(O)COc2ccc(Cl)c(Cl)c2)cc1 (stereo not given),117*,-3,x
C[C@@H]1CN([C@H](C)CO)C(=O)Cc2cc(NC(=O)NC3CCCCC3)ccc2O[C@H]1CN(C)Cc1ccc(C(F)(F)F)cc1,93*,x,9
COc1ccc(NC(=O)Nc2ccc3c(c2)C(=O)N([C@H](C)CO)C[C@@H](C)[C@@H](CN(C)Cc2ccncc2)O3)cc1,7,0,x
Cc1ccc(S(=O)(=O)N[C@H](Cc2ccccc2)C(=O)CCl)cc1,98*,-9,0
C=CC[C@@]1(C(=O)NCCN2CCOCC2)N=C(c2ccc(OCCCO)cc2)O[C@@H]1c1ccccc1,x,x,-5
COc1cc2c(cc1-c1coc3cc(O[C@@H]4O[C@H](CO)[C@@H](O)[C@H](O)[C@H]4O)ccc3c1=O)OCO2,-2,1,-1
C[C@@H]1CN([C@H](C)CO)C(=O)c2cc(NC(=O)Cc3ccccc3)ccc2O[C@H]1CN(C)Cc1ccc(C(=O)Nc2ccccc2N)cc1,61,0,x
C[C@H]1CN([C@@H](C)CO)C(=O)c2cccc(NS(=O)(=O)c3ccccc3)c2O[C@@H]1CN(C)S(=O)(=O)c1ccc(Cl)cc1,7,1,x
O=C(CSc1nnc(-c2cccc(Br)c2)n1-c1ccccc1)c1ccc(F)cc1,u,-8,6
CC(=O)OC1COC(OC2C(O)C(C)OC(OC3C(OC4CCC5(C)C(CCC6(C)C5CC=C5C7CC(C)(C)CCC7(C(=O)O)CCC56C)C4(C)CO)OCC(O)C3O)C2O)C(O)C1OC(C)=O (stereo not given),122*,-9,-4
COC(=O)c1cc(O)cc(OC)c1Oc1c(Cl)c(C)c(Cl)c(O)c1C(=O)O,2,-1,-2
COc1ccc(C(OC(=O)c2ccccc2)c2nccc3ccccc23)cc1 (stereo not given),105*,-1,x
C[C@@H]1CN([C@@H](C)CO)C(=O)c2cccc(NC(=O)CCCCCC(=O)Nc3ccccc3N)c2O[C@@H]1CN(C)S(=O)(=O)c1ccc(F)cc1,92*,1,x
O/N=C/c1ccc(-c2cc(C(F)(F)F)cc(C(F)(F)F)c2)o1,18,-1,x
COc1ccc(CN(C)C[C@H]2Oc3c(NC(=O)Nc4ccc(F)cc4)cccc3C(=O)N([C@H](C)CO)C[C@@H]2C)cc1,72,-1,x
C[C@@H]1CN([C@@H](C)CO)C(=O)Cc2cc(NC(=O)C3CCCCC3)ccc2O[C@@H]1CN(C)Cc1ccc(Cl)c(Cl)c1,123*,x,-2
CCc1ccc(CCC(=O)Nc2cc(C(F)(F)F)ccc2Cl)o1,12,-3,-2
COc1ccc(S(=O)(=O)Nc2ccc3c(c2)C(=O)N([C@@H](C)CO)C[C@@H](C)[C@@H](CN(C)Cc2ccc(Oc4ccccc4)cc2)O3)cc1,113*,x,x
COc1nnc(-c2ccc(N3CCOCC3)c(NS(=O)(=O)c3ccc(Cl)cc3)c2)c2ccccc12,10,0,6
C[C@H](CO)N1C[C@H](C)[C@@H](CN(C)Cc2ccc3c(c2)OCO3)Oc2ccc(NC(=O)Nc3ccc(C(F)(F)F)cc3)cc2C1=O,11,0,x
C[C@@H]1CN([C@@H](C)CO)C(=O)c2cc(NC(=O)NC3CCCCC3)ccc2O[C@@H]1CN(C)S(=O)(=O)c1cn(C)cn1,23,1,1

# Bioassay records from PubChem.
